# Screening results as filed in PubChem BioAssay.
# SSB-PriA inh = blocks PriA binding to SSB C-terminal tail | AlphaScreen SSBct-PriA binding, biotinylated peptide | inhibition, % at 33 µM | 430,000 tested, 0.6% active | AID 1272365; in the data active = inhibition mostly above about 37%, no sharp cut-off; inactive = mostly below about 20%;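 note: plate controls were negative control peptide for no effect and reference peptide for full effect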
# PrPC TRFRET = cell surface PrPC inhibition, primary TR-FRET screen. P04156. TR-FRET read-out. inhibition, % at 13.8 µM. 370,000 tested, 0.43% active. AID 720596; in the data active = inhibition above about 24%; note: 0% = median of the test wells and 100% = reference compound wells
# Y pestis TopoI = blocks Yersinia pestis topoisomerase I activity; activity, % at 10 µM; Y. pestis Topo-I cleavage product accumulation, plate reader; AID 504884; 360,000 tested, 0.064% active; in the data active = activity above about 50%, passing the limit was not always enough
# PfHsp40 yeast = restores yeast growth despite PfHsp40 toxicity; S. cerevisiae expressing PfHsp40, growth rescue, ATP luminescence; growth rescue, % at 12.5 µM; 340,000 tested, 0.68% active; AID 504582; in the data active = growth rescue above about 28%, passing the limit was not always enough;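 note: yeast W303a lacking pdr1 and pdr3 grown in galactose medium; growth measured after three days at 30 °C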
# PrP UTR inh = suppresses PrP 5' UTR mRNA reporter expression | 340,000 tested, 0.35% active | cell-based PrP 5' UTR mRNA reporter, plate reader | AID 488862 | inhibition, % (concentration not given with the values); in the data active = inhibition above about 52%; note: 0 = median of the neutral control wells
# BJeLR lethal = BJeLR cell viability loss; BJeLR (HRASV12) viability, CellTiter-Glo ATP luminescence, 48 h; inhibition, % (test concentration not listed); 300,000 tested, 0.17% active; in the data active = inhibition above about 50%
# * = called active by the depositor; u = inconclusive; x = no result shown; ! = repeats disagree. Rows were chosen to be rich in hits. Some 1.7% of all compounds tested hit in one or more screens of this group.
SMILES,SSB-PriA inh,PrPC TRFRET,Y pestis TopoI,PfHsp40 yeast,PrP UTR inh,BJeLR lethal
Cc1ccc(C(=O)N2CCN(c3ccccc3Cl)CC2)cc1[N+](=O)[O-],4,5,27,111*,-28,-10
Oc1ccc(CNc2ncccn2)c2cccnc12,76*,x,x,x,x,x
COC(=O)Nc1ccc(S(=O)(=O)N(Cc2ccoc2)Cc2cccs2)cc1,4,x,x,x,x,x
O=C1ON=C(c2ccccc2)/C1=C\c1ccco1,-5,-7,-5,0,-23,1
CC(CC(=O)Nc1nc(-c2ccccn2)cs1)NC(=O)c1ccccc1 (stereo not drawn),75*,x,x,x,x,x
COC(=O)C1=NN(C(=O)c2cccc(Br)c2)C(O)(c2ccc(Cl)cc2)C1 (stereo not drawn),2,3,17,494*,3,3
COC(=O)Cc1c(C)nc2c(-c3ccccc3)c(C)[nH]n2c1=O,-11,x,x,x,x,x
CCc1nc2ccc(C(=O)N3CCC(S(=O)(=O)c4ccc(Cl)cc4)C3)cc2s1 (stereo not drawn),-23,x,x,x,x,x
Cc1c([N+](=O)[O-])cc(S(=O)(=O)NCCOc2cccc(C(F)(F)F)c2)cc1[N+](=O)[O-],39*,x,x,x,x,x
NNc1nccc(Nc2ccccc2C(=O)O)n1,59*,-4,2,-1,-15,6
O=S(=O)(Nc1ccncc1)c1ccc(Cl)cc1,-11,3,1,-2,-15,1
C=CCCC1(C)NNc2nc(=O)c(C)nn21 (stereo not drawn),98*,x,x,x,x,x
CCN(CC)CCC(c1cc(OC)c(OC)c(OC)c1)c1c(OC)cc(OC)c2c(C)cc(=O)oc12 (stereo not drawn),-3,-10,5,0,-7,-3
CCCN1CCCc2cc(CCNS(=O)(=O)CC)ccc21,46*,x,x,x,x,x
CC(C)(C)c1nnc(NN=Cc2cc(Br)ccc2O)n(N)c1=O,61,x,x,x,x,x
CCOC(=O)N1CCN(C(=O)Cn2nc(C)c3sc4ccccc4c3c2=O)CC1,-31,14,10,0,-22,-7
COc1ccc2ccccc2c1C1C=C(c2ccccc2)NC(=S)N1 (stereo not drawn),36*,x,x,x,x,x
N#CCCN(C(=O)Nc1ccccc1)c1ccccc1,3,-6,1,66*,-3,-2
Cc1cccc(C)c1NC(=O)c1nc(S(=O)(=O)Cc2ccccc2)ncc1Cl,-7,3,11,98*,-29,27
COCCCNC(=S)NN=Cc1ccc(O)cc1O,46*,x,x,x,x,x
CCOC(=O)c1nnn(CC(=O)Nc2cccc(OC)c2)c1C(=O)OCC,7,-2,6,0,-4,-4
O=P(Nc1cccnc1)(Oc1ccccc1Cl)Oc1ccccc1Cl,1,4,28,411*,-20,1
Cc1noc(C)c1CC(=O)NCC(O)Cn1ccccc1=O (stereo not drawn),13,x,x,x,x,x
COc1ccc(-c2cc3ccccc3n2CC(O)CN2CCC(C)CC2)cc1 (stereo not drawn),19,5,1,0,3,3
CCn1c(C)cc2c(c1=O)C(C(C)C)C(C#N)=C(N)O2 (stereo not drawn),-8,x,x,x,x,x
SMILES,SSB-PriA inh,PrPC TRFRET,Y pestis TopoI,PfHsp40 yeast,PrP UTR inh,BJeLR lethal
Cc1cc(/C=C2\SC(=S)NC2=O)c(C)n1-c1cccc(O)c1,2,-3,-6,240*,-46,-12
CCCN1CCCc2cc(CCNC(=O)C(=O)Nc3ccon3)ccc21,56*,x,x,x,x,x
CCC(C(=O)OC)n1cnc2scc(-c3ccc(C)c(C)c3)c2c1=O (stereo not drawn),-5,-9,28,166*,-5,0
Cc1ccc(SCCNC(=S)Nc2ccc(C)c(C)c2)cc1,-2,1,-2,97*,0,0
CCOC(=O)c1cnc(Cc2ccccc2)[nH]c1=O,-14,0,2,-2,-17,-2
S=C(NCc1ccco1)Nc1ccc(Oc2ccc(Cl)cc2)cc1,5,-1,-2,194*,-9,7
COc1ccc(C)c2sc(=NC(=O)CCOc3ccccc3)n(C)c12,0,x,x,x,x,x
Oc1ccccc1N=Nc1nc(-c2ccccc2)c(-c2ccccc2)[nH]1,14,-47,-35,u,35,67*
COc1ccc(/C=C2\CN(Cc3ccccc3)C/C(=C\c3ccc(OC)c(O)c3)C2=O)cc1O,-3,-8,8,-1,16,69*
O=c1[nH]cnc2nc[nH]c12,-9,x,x,x,x,x
CC(=O)Nc1cc(C)nn1-c1nc(C)cc(=O)[nH]1,24,x,x,x,x,x
c1ccc2sc(NC3=NCCN3)nc2c1,-5,2,-3,186*,-52,3
CCOc1ccc(C(O)=C2C(=O)C(=O)N(c3cc(C)on3)C2c2ccccc2OC)cc1 (stereo not drawn),11,x,x,x,x,x
COCCn1c(NS(=O)(=O)c2ccc(C)cc2)c(S(=O)(=O)c2ccc(C)cc2)c2nc3ccccc3nc21,63*,x,x,x,x,x
O=S(=O)(c1ccccc1OC(F)(F)F)N(Cc1ccsc1)Cc1ccco1,-16,x,x,x,x,x
CN(C)S(=O)(=O)N1CCN(C(=O)c2cnn3c2CCCC3)CC1,-11,x,x,x,x,x
FC(F)(F)c1nnc2c(Sc3ccccc3)nc3ccccc3n12,-11,-1,1,0,-53,-14
Cc1cccc(C(=O)NC(=S)NNC(=O)Cc2ccccc2)c1,-13,-5,1,229*,-15,3
Oc1c(C(Nc2cccc(C(F)(F)F)c2)c2ccncc2)ccc2cccnc12 (stereo not drawn),87,10,2,381*,-9,3
CCCN1CCCc2cc(CCNC(=O)C(=O)NCc3cccs3)ccc21,22,x,x,x,x,x
CCCCCCCCCCCCCC(=O)NO,2,-4,-6,264*,-3,x
Cc1[nH]nc(-c2nn3c(-c4ccccn4)nnc3s2)c1Br,67*,x,x,x,x,x
O=c1c2ccccc2sn1-c1ccc(F)cc1,0,6,0,102*,-33,x
O=C(N/N=C(\c1ccccc1)c1ccccn1)c1ccccc1Cl,x,10,2,9,28,15
CC12CCC(CC1=NN=C1NC(=O)/C(=C\c3ccc(Cl)cc3)S1)C2(C)C (stereo not drawn),-3,x,x,x,x,x
SMILES,SSB-PriA inh,PrPC TRFRET,Y pestis TopoI,PfHsp40 yeast,PrP UTR inh,BJeLR lethal
Cc1ccn(-c2ccc(Nc3ccc(NC(=O)c4c(F)cccc4Cl)cc3)nn2)n1,39*,x,x,x,x,x
O=C1C=CC(=O)N1c1ccc(Nc2ccccc2)cc1,-6,-7,-3,236*,-9,x
CC(C)CCCC(C)C1CCC2C3CC=C4CC(OC(=O)/C=C/c5c6ccccc6cc6ccccc56)CCC4(C)C3CCC12C (stereo not drawn),-13,x,x,x,x,x
Cc1ccc(COc2ccc(Br)cc2/C=N/O)cc1,x,2,-8,450*,-79,2
CC(Nc1cc(N2CCN(C(=O)C(C)(C)C)CC2)ccc1[N+](=O)[O-])c1ccccc1 (stereo not drawn),41*,-3,1,0,0,-3
N#Cc1nc(-c2ccccc2F)oc1N1CCCCCC1,86*,x,x,x,x,x
